An excerpt weighted towards active compounds, which were near 1.3% of everything screened.
HTR5A inv ag: inverse agonist of human HTR5A in OPRM1-OPRD1 counter-screen | inhibition, % at 9.3 µM | hit rate 0.083% among 340,000 | HTR5A cell line, luminescence, inverse agonism | P47898; in the data active = inhibition mostly above about 23%, no sharp cut-off; inactive = mostly below about 18%
OPRM1-OPRD1 inv: mu-delta opioid heterodimer inverse agonism; P35372+P41143; hit rate 0.21% among 340,000; AID 504357; inhibition, % at 9.3 µM; cell-based MOR-DOR heterodimer luminescence; in the data active = inhibition above about 22%, passing the limit was not always enough
Target sequence (P35372 whole entry, looked up): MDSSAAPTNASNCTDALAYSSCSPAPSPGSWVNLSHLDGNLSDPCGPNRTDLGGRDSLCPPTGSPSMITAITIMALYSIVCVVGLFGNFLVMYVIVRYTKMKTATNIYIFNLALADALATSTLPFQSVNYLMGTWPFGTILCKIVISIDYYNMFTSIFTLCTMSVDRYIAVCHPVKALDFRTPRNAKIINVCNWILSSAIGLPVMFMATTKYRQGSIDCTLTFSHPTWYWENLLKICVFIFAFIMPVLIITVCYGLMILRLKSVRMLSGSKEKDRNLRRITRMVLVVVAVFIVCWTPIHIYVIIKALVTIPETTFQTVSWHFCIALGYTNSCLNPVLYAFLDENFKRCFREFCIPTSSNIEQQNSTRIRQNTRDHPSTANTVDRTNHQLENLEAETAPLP
Target sequence (P41143 whole entry, looked up): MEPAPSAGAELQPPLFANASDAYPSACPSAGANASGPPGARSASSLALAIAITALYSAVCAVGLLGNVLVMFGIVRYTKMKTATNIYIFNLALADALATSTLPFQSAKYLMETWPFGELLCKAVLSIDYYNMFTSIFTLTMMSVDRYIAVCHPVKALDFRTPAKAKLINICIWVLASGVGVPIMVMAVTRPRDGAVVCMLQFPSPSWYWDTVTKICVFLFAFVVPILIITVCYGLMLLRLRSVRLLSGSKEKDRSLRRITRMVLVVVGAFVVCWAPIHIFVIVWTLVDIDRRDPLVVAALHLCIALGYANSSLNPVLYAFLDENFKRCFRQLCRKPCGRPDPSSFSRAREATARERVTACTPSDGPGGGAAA
PvdQ acylase: blocks Pseudomonas aeruginosa PvdQ acylase activity | purified PvdQ acylase, fluorescence plate reader | inhibition, % at 10 µM | hit rate 0.063% among 340,000; in the data active = inhibition above about 30%, passing the limit was not always enough
HTR5A ag ctr: activates human HTR5A in OPRM1-OPRD1 agonist counter-screen. P47898. HTR5A agonist assay, luminescence, cell-based. activation, % at 9.3 µM. hit rate 0.61% among 340,000. AID 504692; in the data active = activation mostly above about 9.5%, no sharp cut-off; inactive = mostly below about 7.6%
OPRM1-OPRD1 ag: OPRM1-OPRD1 heterodimerization agonism. P35372+P41143. cells, luminescence. activation, % at 9.3 µM. hit rate 0.3% among 340,000. AID 504326; in the data active = activation above about 18%
CR mimetic SO: yeast age-related superoxide inhibition as caloric restriction mimetic; AID 2690; S. cerevisiae aged cells, superoxide DHE fluorescence; hits give low values; hit rate 0.18% among 330,000; superoxide response (% of plate mean), % at 10 µM;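 active = superoxide response under a set limit, about three screen SD below normal, cut at about 65% in these data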;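 note: yeast aged for seven days with compound at 30 °C before DHE staining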
Of the large screens only hits and unclear results are named; the others gave an inactive call.

CCc1nn2c(=O)cc(CSCC(=O)Nc3ccccc3Cl)nc2s1	none
Cc1ccc(N/N=C/c2ccncc2)cc1	none
O=C(COC(=O)CC1CC2CCC1C2)NCc1ccc(F)cc1 (stereo unspecified)	none
COc1ccc(C)cc1NC(=O)CSc1nnc(-c2cc3cccc(OC)c3o2)n1N	HTR5A ag ctr 13
Cc1cccc(-c2onc3ccc(C4(C)OCCO4)cc23)c1	none
COc1ccc(/C=N/NC(=O)c2cccc([N+](=O)[O-])c2)cc1OC	none
COc1ccc(-c2cc(=O)c3ccccc3s2)cc1	PvdQ acylase 41
CCN(CC(=O)NCc1ccc(Cl)cc1)C(=O)c1ccc(S(=O)(=O)NCc2ccco2)cc1	none
COc1ccc(-c2ccc(SCC(=O)NCc3ccco3)nn2)cc1	none
CCn1ccnc1C(O)(c1ccccc1)c1ccccc1	none
O=C1OCCN1C(=O)[C@H]1[C@H](c2ccc(Cl)cc2)C(c2ccccc2)=NN1c1ccccc1	HTR5A ag ctr 5.5
CCCc1cc(=O)n2nc(N3CCC(C(=O)N4CCN(c5cccc(OC)c5)CC4)CC3)sc2n1	none
O=C(CNC(=O)OCc1ccccc1)Oc1ccc2ccc(=O)oc2c1	none
COc1ccccc1N1CCN(CC(=O)Nc2cc(F)ccc2C)CC1	none
O=C1c2ccccc2C2(c3cc(C(F)(F)F)cc(C(F)(F)F)c3)NCCN12 (stereo unspecified)	none
S=C(Nc1ccc(Cl)c(Cl)c1)NC1CCN(Cc2ccccc2)CC1	HTR5A ag ctr 12, OPRM1-OPRD1 ag 23
Cc1ccc(C(=O)CNc2ccccc2C)cc1	none
CNC(=S)N1CCn2cccc2C1c1ccc(F)cc1 (stereo unspecified)	HTR5A ag ctr 8.0
O=C(CSc1nc2ccccc2c(=O)n1-c1ccccc1F)Nc1ccc2c(c1)CCC2	none
CCCCNC(=O)Cc1c(OC)ccc2cc(Br)ccc12	none
CCC(C)NC(=S)N(Cc1cc2cc(C)ccc2n2nnnc12)CC(C)(C)NC(C)C (stereo unspecified)	none
CC(C)CN(C(=O)COC(=O)c1c2c(nc3ccccc13)CCC2)c1c(N)n(Cc2ccccc2)c(=O)[nH]c1=O	none
CN(C)C(CNC(=O)c1cccs1)c1cccnc1 (stereo unspecified)	none
c1ccc2sc(-c3ccc4c(c3)OCO4)nc2c1	PvdQ acylase 49.0
O=Nc1c(O)c2ccccc2c2ccccc12	HTR5A ag ctr 12
COC(=O)c1ccc(NC(=O)COc2ccc(C3C(C#N)=C(N)Oc4c3ccc3ccccc43)cc2OC)cc1 (stereo unspecified)	HTR5A ag ctr 14
Cc1ccc(C(=O)Nc2ccc(N3CCN(S(C)(=O)=O)CC3)cc2)cc1	none
Cc1c(C(=O)N(C)C)sc2nc(-c3ccccn3)[nH]c(=O)c12	none
CC(=O)c1cc(-c2ccccc2)n(CC(=O)N2CCCCC2)c1C	HTR5A ag ctr 12
CCN(CC)S(=O)(=O)c1ccc(N2CCCC2)c(NS(=O)(=O)c2ccccc2)c1	none
CN(C)c1ccc(S(=O)(=O)NCC(=O)NCc2ccccc2)cc1[N+](=O)[O-]	none
Cc1ccc(S(=O)(=O)NCCC(=O)N2CC(C)OC(C)C2)cc1C (stereo unspecified)	none
O=C1c2cccc3cccc(c23)C(=O)C1(O)O	OPRM1-OPRD1 inv 46.3
CCCCNc1c(-c2ccc(OC)c(Sc3ccc(OC)cc3)c2)nc2ccccn12	HTR5A ag ctr 11
Cc1cc(C)c(C#N)c(SCC(O)CS(=O)(=O)Cc2ccccc2)n1 (stereo unspecified)	HTR5A ag ctr 12.1
CC(C)(C)NC(=O)CSCc1c(Cl)cccc1Cl	none
CCN(C(=O)CCS(=O)(=O)c1cccc2nonc12)c1ccc(F)cc1	none
CCOc1ccc(-c2nnc(NC(=O)CCCOc3cccc(C)c3)o2)cc1	HTR5A ag ctr 13.0
COc1ccc(CNC(=O)COC(=O)c2c(NC(C)=O)sc(C)c2C)cc1	HTR5A ag ctr 14.0
CN(Cc1cnn(C)c1)C(=O)C1CCC(=O)N(Cc2ccc(Cl)cc2)C1 (stereo unspecified)	none
O=C(CNC(=O)c1ccccc1)NCC(=O)OCc1ccccc1Cl	none (no result: HTR5A inv ag, OPRM1-OPRD1 inv, HTR5A ag ctr, OPRM1-OPRD1 ag)
Cc1cc(C(=O)COC(=O)c2ccc(O)cc2)c(C)n1CC1COc2ccccc2O1 (stereo unspecified)	HTR5A ag ctr 12
CCC(CN(C)C)Oc1cc(NCc2ccccc2)c2ncn(C(C)C)c2c1 (stereo unspecified)	HTR5A ag ctr 21.4, OPRM1-OPRD1 ag 24.3
Cc1cccc2sc(NNC(=O)c3ccc(S(=O)(=O)N4CC(C)CC(C)C4)cc3)nc12 (stereo unspecified)	HTR5A ag ctr 15, OPRM1-OPRD1 ag 23
Cc1cc(C)cc(OCC(=O)OC/C(O)=C(\C#N)c2nc3ccccc3[nH]2)c1	HTR5A ag ctr 23.2, OPRM1-OPRD1 ag 39.8
O=C(Nc1cccc(C(F)(F)F)c1)Nc1ccc2[nH]c(=O)[nH]c2c1	HTR5A ag ctr 13
CCCN(Cc1nnc(-c2ccccc2Cl)o1)C(=O)COc1ccc(Cl)cc1	none
OC1(c2ccc(F)cc2)CN(c2ccccc2)C2=[N+]1CCS2 (stereo unspecified)	none
CCC1Nc2ncnc(N3CCN(c4ccccn4)CC3)c2N(Cc2ccc(Br)cc2)C1=O (stereo unspecified)	HTR5A inv ag 80, OPRM1-OPRD1 inv 86
Cc1ccccc1N1CCN(C2CCCN(C(=O)CCC3(C)CC3)C2)CC1 (stereo unspecified)	HTR5A ag ctr 10.4
Cc1cc(=O)oc2cc(OC(C(=O)O)c3ccccc3)ccc12 (stereo unspecified)	HTR5A ag ctr 10.7
Cc1occc1-c1nnc(SCC(=O)Nc2ccccc2N2CCCCC2)n1C	HTR5A ag ctr 9.8
COc1ccc(CNC(=O)c2cc(=O)c3cc(C)c(C)cc3o2)cc1	HTR5A ag ctr 10.1
O=C(CCN1C(=O)/C(=C/c2ccccc2)SC1=S)NCCCN1CCOCC1	none
COc1ccc(C2CC(=O)C(C3NCCc4ccccc43)=C(O)C2n2cncn2)cc1 (stereo unspecified)	HTR5A ag ctr 11.1
CCN1C(N(C)CCc2c[nH]c3ccccc23)=N[C@@H](c2cccc(C(F)(F)F)c2)C(C(=O)OC)=C1C	HTR5A ag ctr 22
O=C(c1cccc(Cl)c1)N1CCC2(CC1)NCCc1[nH]cnc12	none
COc1ccc(NS(=O)(=O)c2cc(C(=O)O)ccc2C)cc1	HTR5A ag ctr 12
Nc1cccc(Nc2nc(OC(C(F)(F)F)C(F)(F)F)nc(OC(C(F)(F)F)C(F)(F)F)n2)c1	HTR5A ag ctr 12.2
CCC1Nc2ncnc(N3CCN(c4ccccc4)CC3)c2N(Cc2ccccc2)C1=O (stereo unspecified)	HTR5A inv ag 49, OPRM1-OPRD1 inv 60
CC1Oc2ccccc2N(CC(=O)Nc2ccc(F)cc2)C1=O (stereo unspecified)	HTR5A ag ctr 10.9
O=C(NCc1cn2ccccc2n1)C1CCC(=O)N(Cc2ccccc2F)C1 (stereo unspecified)	none
Cc1cccc(-c2cc3nc(-c4ccccc4)cc(N4CCC5(CC4)OCCO5)n3n2)c1	HTR5A ag ctr 12.0
O=C(N/N=C\c1c(O)ccc2ccccc12)c1ccc(O)cc1	none
Cc1ccc(S(=O)(=O)c2c(C)nn(C(C)(C)C)c2OC(=O)c2ccco2)cc1	HTR5A ag ctr 12
